Our source for the binding signal values is publication PMC11006913.

Changes are numbered by the printed parent chain.

What all share (assay): PBM; 200 nM protein, PBS
Holding throughout (details): dsDNA, one strand shown

The target of assay [1] is HESX1 (Homo sapiens, UniProt Q9UBX0 95-180, R165K).
Assay [2] addresses HESX1 (Homo sapiens, UniProt Q9UBX0 95-180).
Assay [3] concerns the target PROP1 (Homo sapiens, UniProt O75360 56-141).
Assay [4] concerns the target HESX1 (Homo sapiens, UniProt Q9UBX0 95-180, R109Q).
Assay [5] has as its target PROP1 (Homo sapiens, UniProt O75360 56-141, R99H).
For assay [6], the target named is HESX1 (Homo sapiens, UniProt Q9UBX0 95-180, P111T).
Sequence of HESX1 (Homo sapiens, UniProt Q9UBX0 95-180, P111T) (Q9UBX0 95-180 P111T): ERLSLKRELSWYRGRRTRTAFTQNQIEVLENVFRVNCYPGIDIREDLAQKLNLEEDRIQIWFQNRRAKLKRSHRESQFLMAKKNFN
Assay [7] deals with PROP1 (Homo sapiens, UniProt O75360 56-141, F88S).
Sequence of PROP1 (Homo sapiens, UniProt O75360 56-141, F88S) (O75360 56-141 F88S): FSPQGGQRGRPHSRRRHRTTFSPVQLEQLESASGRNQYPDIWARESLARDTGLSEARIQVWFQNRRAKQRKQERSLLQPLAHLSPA
Assay [8] has as its target HESX1 (Homo sapiens, UniProt Q9UBX0 95-180, F115L).
Assay [9] deals with VAX1 (Homo sapiens, UniProt Q5SQQ9 86-172).
Sequence of VAX1 (Homo sapiens, UniProt Q5SQQ9 86-172) (Q5SQQ9 86-172): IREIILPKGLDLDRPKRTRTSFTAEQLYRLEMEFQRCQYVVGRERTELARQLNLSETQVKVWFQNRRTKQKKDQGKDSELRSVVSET
The target of assay [10] is VAX1 (Homo sapiens, UniProt Q5SQQ9 86-172, T142I).
Sequence of VAX1 (Homo sapiens, UniProt Q5SQQ9 86-172, T142I) (Q5SQQ9 86-172 T142I): as the sequence (Q5SQQ9 86-172) above, with T57I counted along it
Assay [11] deals with VAX1 (Homo sapiens, UniProt Q5SQQ9 86-172, K157R).
Sequence of VAX1 (Homo sapiens, UniProt Q5SQQ9 86-172, K157R) (Q5SQQ9 86-172 K157R): as the sequence (Q5SQQ9 86-172) above, with K72R counted along it
Assay [12] has as its target T1, NKX2-6 (Homo sapiens, UniProt A6NCS4 118-204).
T1 sequence: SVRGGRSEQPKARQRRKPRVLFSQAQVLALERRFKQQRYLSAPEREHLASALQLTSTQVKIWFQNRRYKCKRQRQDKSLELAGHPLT

The target in assay [13] is T2, NKX2-6 (Homo sapiens, UniProt A6NCS4 118-204, F151L).
T2 sequence: T1 sequence with F34L

Sequence of HESX1 (Homo sapiens, UniProt Q9UBX0 95-180, R109Q) (Q9UBX0 95-180 R109Q): as the sequence (Q9UBX0 95-180 P111T) above, with R15Q, T17P counted along it
Sequence of HESX1 (Homo sapiens, UniProt Q9UBX0 95-180, F115L) (Q9UBX0 95-180 F115L): as the sequence (Q9UBX0 95-180 P111T) above, with T17P, F21L counted along it
Sequence of HESX1 (Homo sapiens, UniProt Q9UBX0 95-180, R165K) (Q9UBX0 95-180 R165K): as the sequence (Q9UBX0 95-180 P111T) above, with T17P, R71K counted along it
Sequence of HESX1 (Homo sapiens, UniProt Q9UBX0 95-180) (Q9UBX0 95-180): as the sequence (Q9UBX0 95-180 P111T) above, with T17P counted along it
Sequence of PROP1 (Homo sapiens, UniProt O75360 56-141, R99H) (O75360 56-141 R99H): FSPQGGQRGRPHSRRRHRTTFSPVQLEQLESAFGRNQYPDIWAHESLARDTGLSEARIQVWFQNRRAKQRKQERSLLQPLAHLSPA
Sequence of PROP1 (Homo sapiens, UniProt O75360 56-141) (O75360 56-141): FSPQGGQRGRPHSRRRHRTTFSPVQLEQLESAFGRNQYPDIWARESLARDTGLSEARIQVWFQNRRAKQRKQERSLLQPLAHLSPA

As for CCGGCCGA, the binding signal in the assay with HESX1 [1] is 6.49 upbm affinity estimate (log intensity, higher = more binding, comparable within an allelic series); in the assay with HESX1 [2], 6.45 upbm affinity estimate (log intensity, higher = more binding, comparable within an allelic series); in the assay with PROP1 [3], 6.73 upbm affinity estimate (log intensity, higher = more binding, comparable within an allelic series); in the assay with HESX1 [4] it was 6.51 upbm affinity estimate (log intensity, higher = more binding, comparable within an allelic series); with PROP1 [5], 6.72 upbm affinity estimate (log intensity, higher = more binding, comparable within an allelic series); in the assay with HESX1 [6] it was 6.49 upbm affinity estimate (log intensity, higher = more binding, comparable within an allelic series). The binding signal in the assay with PROP1 [7] is 6.59 upbm affinity estimate (log intensity, higher = more binding, comparable within an allelic series); with HESX1 [8], 6.54 upbm affinity estimate (log intensity, higher = more binding, comparable within an allelic series).

With GCGTGGCC, the binding signal is 6.46 upbm affinity estimate (log intensity, higher = more binding, comparable within an allelic series) with HESX1 [1]; 6.31 upbm affinity estimate (log intensity, higher = more binding, comparable within an allelic series) with HESX1 [2]; 6.39 upbm affinity estimate (log intensity, higher = more binding, comparable within an allelic series) with HESX1 [4]; 7.21 upbm affinity estimate (log intensity, higher = more binding, comparable within an allelic series) with VAX1 [9]; 6.37 upbm affinity estimate (log intensity, higher = more binding, comparable within an allelic series) with HESX1 [6]; 6.39 upbm affinity estimate (log intensity, higher = more binding, comparable within an allelic series) with HESX1 [8]. The binding signal with VAX1 [10] was 7.36 upbm affinity estimate (log intensity, higher = more binding, comparable within an allelic series); with VAX1 [11], 6.97 upbm affinity estimate (log intensity, higher = more binding, comparable within an allelic series).

On to CCGCTCCC, for which the binding signal in the assay with HESX1 [1] was 6.47 upbm affinity estimate (log intensity, higher = more binding, comparable within an allelic series); in the assay with HESX1 [2], 6.49 upbm affinity estimate (log intensity, higher = more binding, comparable within an allelic series); in the assay with HESX1 [4], 6.46 upbm affinity estimate (log intensity, higher = more binding, comparable within an allelic series); with HESX1 [6], 6.35 upbm affinity estimate (log intensity, higher = more binding, comparable within an allelic series); with HESX1 [8], 6.43 upbm affinity estimate (log intensity, higher = more binding, comparable within an allelic series).

With ACAGCGCG, the binding signal with HESX1 [1] is 6.46 upbm affinity estimate (log intensity, higher = more binding, comparable within an allelic series); in the assay with HESX1 [2], 6.41 upbm affinity estimate (log intensity, higher = more binding, comparable within an allelic series); with HESX1 [4], 6.49 upbm affinity estimate (log intensity, higher = more binding, comparable within an allelic series); with VAX1 [9], 7.27 upbm affinity estimate (log intensity, higher = more binding, comparable within an allelic series); in the assay with HESX1 [6] it was 6.48 upbm affinity estimate (log intensity, higher = more binding, comparable within an allelic series); in the assay with HESX1 [8] it was 6.44 upbm affinity estimate (log intensity, higher = more binding, comparable within an allelic series). For the same sequence, the binding signal with VAX1 [10] was 7.28 upbm affinity estimate (log intensity, higher = more binding, comparable within an allelic series); in the assay with VAX1 [11], 7.22 upbm affinity estimate (log intensity, higher = more binding, comparable within an allelic series).

For AACTCATA, the binding signal with HESX1 [1] is 7.51 upbm affinity estimate (log intensity, higher = more binding, comparable within an allelic series); with HESX1 [2], 7.49 upbm affinity estimate (log intensity, higher = more binding, comparable within an allelic series); with HESX1 [4], 7.12 upbm affinity estimate (log intensity, higher = more binding, comparable within an allelic series); in the assay with HESX1 [6], 7.23 upbm affinity estimate (log intensity, higher = more binding, comparable within an allelic series).

For the sequence CAGCTCGG, the binding signal with HESX1 [1] is 6.3 upbm affinity estimate (log intensity, higher = more binding, comparable within an allelic series); with HESX1 [2], 6.27 upbm affinity estimate (log intensity, higher = more binding, comparable within an allelic series); with NKX2-6 [12] it was 8.88 upbm affinity estimate (log intensity, higher = more binding, comparable within an allelic series); with HESX1 [4], 6.34 upbm affinity estimate (log intensity, higher = more binding, comparable within an allelic series); with HESX1 [6], 6.3 upbm affinity estimate (log intensity, higher = more binding, comparable within an allelic series); with NKX2-6 [13] it was 9.23 upbm affinity estimate (log intensity, higher = more binding, comparable within an allelic series). The binding signal with HESX1 [8] was 6.51 upbm affinity estimate (log intensity, higher = more binding, comparable within an allelic series).

As to GAAGGAGC, the binding signal is 6.42 upbm affinity estimate (log intensity, higher = more binding, comparable within an allelic series) with HESX1 [1]; 6.37 upbm affinity estimate (log intensity, higher = more binding, comparable within an allelic series) with HESX1 [2]; 6.66 upbm affinity estimate (log intensity, higher = more binding, comparable within an allelic series) with PROP1 [3]; 6.46 upbm affinity estimate (log intensity, higher = more binding, comparable within an allelic series) with HESX1 [4]; 6.54 upbm affinity estimate (log intensity, higher = more binding, comparable within an allelic series) with PROP1 [5]; 6.42 upbm affinity estimate (log intensity, higher = more binding, comparable within an allelic series) with HESX1 [6]. Further, the binding signal was 6.62 upbm affinity estimate (log intensity, higher = more binding, comparable within an allelic series) with PROP1 [7] and 6.55 upbm affinity estimate (log intensity, higher = more binding, comparable within an allelic series) with HESX1 [8].

As for CACCCGGC, the binding signal is 6.47 upbm affinity estimate (log intensity, higher = more binding, comparable within an allelic series) with HESX1 [1]; 6.48 upbm affinity estimate (log intensity, higher = more binding, comparable within an allelic series) with HESX1 [2]; 9.18 upbm affinity estimate (log intensity, higher = more binding, comparable within an allelic series) with NKX2-6 [12]; 6.53 upbm affinity estimate (log intensity, higher = more binding, comparable within an allelic series) with HESX1 [4]; 6.47 upbm affinity estimate (log intensity, higher = more binding, comparable within an allelic series) with HESX1 [6]; 9.14 upbm affinity estimate (log intensity, higher = more binding, comparable within an allelic series) in the assay with NKX2-6 [13]. The binding signal with HESX1 [8] is 6.3 upbm affinity estimate (log intensity, higher = more binding, comparable within an allelic series).

On to CACGGCGC, for which the binding signal with HESX1 [1] was 6.6 upbm affinity estimate (log intensity, higher = more binding, comparable within an allelic series); with HESX1 [2] it was 6.29 upbm affinity estimate (log intensity, higher = more binding, comparable within an allelic series); with HESX1 [4], 6.5 upbm affinity estimate (log intensity, higher = more binding, comparable within an allelic series); in the assay with VAX1 [9], 7.16 upbm affinity estimate (log intensity, higher = more binding, comparable within an allelic series); with HESX1 [6] it was 6.54 upbm affinity estimate (log intensity, higher = more binding, comparable within an allelic series); with HESX1 [8], 6.57 upbm affinity estimate (log intensity, higher = more binding, comparable within an allelic series). The binding signal with VAX1 [10] is 7.21 upbm affinity estimate (log intensity, higher = more binding, comparable within an allelic series); with VAX1 [11], 7.23 upbm affinity estimate (log intensity, higher = more binding, comparable within an allelic series).
